GLP-1R agonist = qHTS of GLP-1 Receptor Agonists. HEK293 GLP-1R CRE-luciferase, luminescence, 4-6 h; cells express a hypersensitive GLP-1R form. Glucagon-like peptide 1 receptor (Homo sapiens), P43220. Potency, µM (doses to about 45.6 µM), actives largely listed as activators. hit rate 0.007% among 380,000. AID 624172, 2012
Target sequence (P43220 whole entry, looked up): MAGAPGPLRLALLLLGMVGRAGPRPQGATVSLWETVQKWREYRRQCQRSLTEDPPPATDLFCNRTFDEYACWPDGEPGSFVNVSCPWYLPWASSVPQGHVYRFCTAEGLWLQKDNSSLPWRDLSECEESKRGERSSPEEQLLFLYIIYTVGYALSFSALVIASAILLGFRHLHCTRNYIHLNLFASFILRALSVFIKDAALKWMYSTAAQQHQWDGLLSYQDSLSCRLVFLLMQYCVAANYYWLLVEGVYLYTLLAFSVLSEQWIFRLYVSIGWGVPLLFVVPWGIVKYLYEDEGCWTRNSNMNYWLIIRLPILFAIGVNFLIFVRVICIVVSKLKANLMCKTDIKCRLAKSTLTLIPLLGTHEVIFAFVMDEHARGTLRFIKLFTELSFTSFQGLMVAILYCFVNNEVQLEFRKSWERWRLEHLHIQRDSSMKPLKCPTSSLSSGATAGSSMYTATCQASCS
GLP1R cytotox = qHTS of GLP-1 Receptor Inverse Agonists: Cytotox Screen. Potency, µM (doses to about 38.3 µM), usual class: inhibitors. hit rate 0.13% among 410,000. HEK293 cAMP-luciferase reporter cells, luminescence, 24 h. AID 624418, 2012;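 note: loss of luciferase light is scored as toxicity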
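Quantitative HTS format, 1536 wells, 200 cells/uL seeded. Compounds: 23 nL, 24 h, 37 °C. Detection: luciferase reagent, luminescence at 12 min RT; decreased signal taken as cytotoxic.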
DRD3 antagonist = qHTS of D3 Dopamine Receptor Antagonist: qHTS | D(3) dopamine receptor (Homo sapiens), P35462 | D3R cells, DiscoveRx beta-arrestin luminescence, antagonist mode; stronger effect = lower value | max response, negative = inhibition, % | hit rate 2.5% among 360,000; in the data active = max response below about -50%; inconclusive = no clear call, values can overlap the other calls
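Cells expressing the human receptor were seeded at 1500 cells/well, incubated overnight at 37 degrees C in 5% CO2, then exposed to library compounds with dopamine controls for 90 minutes at 37 degrees C before luminescent detection.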
DRD3 agonist = qHTS of D3 Dopamine Receptor Agonist: qHTS. D(3) dopamine receptor (Homo sapiens), P35462. D3R DiscoveRx beta-arrestin cells, luminescence, 90 min. max activation, %. hit rate 0.58% among 410,000. AID 652048, 2013; in the data active = max activation above about 30%
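Cells at 1500/well, incubated overnight, then treated with pinned compounds (dopamine as control) for 90 min at 37 degrees C. DiscoveRx reagent added for 30 - 60 minutes at room temperature; luminescence read.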
GLP-1R inv ag = qHTS of GLP-1 Receptor Inverse Agonists (Inhibition Mode); Glucagon-like peptide 1 receptor (Homo sapiens), P43220; HEK293 GLP-1R CRE-luciferase, luminescence, 24 h; GLP-1R form is constitutively active; Potency, µM (top dose mostly 38.3 µM), usual class: inhibitors; hit rate 1.6% among 410,000; note: nearly all actives have a fitted effect of over 55% in size
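Readout was luciferase luminescence, measured 12 min after detection reagent at room temperature. Beforehand, GLP-1R reporter HEK293 cells had sat 12 h, then received compounds for 24 hr at 37 deg C.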
ClpP mod = qHTS Assay for Activators of ClpP. purified B. subtilis ClpP, FRET peptide cleavage, 20 min. Potency, µM (titrated, usually from 57.5 µM). hit rate 1.9% among 340,000. AID 651965, 2013; active = well fitted falling curve with a large enough effect; inconclusive = small, poorly fitted or top-dose-only effect; inactive = no such curve, though single readings can be large or run the other way; note: the source files actives as falling curves though it sought activators and does not explain the sign; nearly all actives have a fitted effect of over 65% in size
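Purified B. subtilis ClpP, 10 microg/mL final in Tris/HCl pH8 with KCl, BSA, glycerol and Tween-20, cleaved an Abz/nitrotyrosine-quenched decapeptide. Fluorescence (ex 320, em 430) was read at 0 and 20 min at room temperature. Delta was normalized to 5.8 microM ADEP and DMSO/no-enzyme controls.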
Each line names hits and unclear results; the compound was inactive in the other large screens. Rows were chosen to be rich in hits. Some 5.7% of all compounds tested hit in one or more screens of this group. Unless noted, calls come from the whole dose curve; as a rule, active = well fitted curve in the direction sought with a large enough effect; inconclusive = small, poorly fitted or top-dose-only effect, or another doubt; inactive = no such curve, though single readings can be large; an effect the other way counts as inactive or inconclusive.

O=C(Nc1ncn[nH]1)c1cc(S(=O)(=O)Nc2ccc(Cl)cc2)ccc1Cl	none
CCOC(=O)CSC1=C(C#N)C(c2ccc(C)o2)CC(=O)N1 (centres undefined)	GLP-1R inv ag 0.56µM
O=C(NCC[C@H]1CC[C@@H](NC(=O)C2CCC2)[C@@H](CO)O1)c1cc(Cl)cc(Cl)c1	none (no result: GLP-1R agonist)
CCCC(=O)N1CCC1(C)C(=O)NS(=O)(=O)c1cccs1 (centres undefined)	none
COc1ccc(NC(=O)c2cc(-c3cc(C)cc(F)c3)n[nH]2)cc1OC	GLP-1R inv ag inconclusive
Cc1cccc(NC(=O)Cn2c(O)c(N=NC(=O)c3ccccc3O)c3ccccc32)c1	DRD3 antagonist -71
Cc1onc(-c2ccccc2Cl)c1C(=O)Nc1nc2c(s1)CCCC2	GLP-1R inv ag 10µM
FC(F)OC(Cl)C(F)(F)F (centres undefined)	none (no result: GLP1R cytotox, DRD3 antagonist, GLP-1R inv ag, ClpP mod)
O=C(CN(C(=O)CCC(=O)Nc1ccccn1)c1cccc(F)c1)NCc1ccc2c(c1)OCO2	none
CCOC(=O)N1CCC(NCCNC(=O)c2ccc(F)cc2)CC1	none
CN(C)CCCN(C(=O)CCOc1ccccc1)c1nc2c(F)cccc2s1	GLP1R cytotox inconclusive, DRD3 antagonist -98.8, GLP-1R inv ag inconclusive
C[C@@H]1CN([C@@H](C)CO)C(=O)c2cc(C#CCN(C)C)cnc2O[C@H]1CN(C)Cc1ccc2c(c1)OCO2	none
COc1ccc(OC)c(-c2nc(C(=O)NC3CCN(Cc4ccccc4)CC3)cc3c2[nH]c2ccccc23)c1	DRD3 antagonist -125, GLP-1R inv ag 10µM
CC1CCCN(C(=O)CSc2nnc3n(C4CCCC4)c(=O)c4ccccc4n23)C1 (centres undefined)	DRD3 agonist 46.6
COc1ccc(NC(=O)Cn2c(=O)n(CCCCCC(=O)NCc3ccc4c(c3)OCO4)c(=O)c3sccc32)cc1Cl	ClpP mod inconclusive (no result: GLP-1R agonist, DRD3 antagonist)
CCCCNC(=O)Cn1c(SCc2cccc(C)c2)nc2ccncc21	none (no result: GLP-1R agonist, GLP1R cytotox, DRD3 antagonist, DRD3 agonist, GLP-1R inv ag)
C=C1CSc2nc3ccccc3c(=O)n21	DRD3 antagonist -55, ClpP mod inconclusive
CCn1cc(CN2CCC(C(=O)Nc3cccc(-c4cccc(OC)c4)c3)CC2)c(C)n1	DRD3 antagonist inconclusive
c1ccc(-c2ccccc2OCCOCCN2CCc3ccccc3C2)cc1	DRD3 antagonist -93, GLP-1R inv ag inconclusive (no result: ClpP mod)
CO/N=C\CC(=O)Nc1ccc(Oc2ccccc2)cc1	GLP-1R inv ag 1.3µM (no result: ClpP mod)
COc1cc(NC(=O)N2CCC3(CC2)Nc2ccccc2-n2cccc23)cc(OC)c1OC	GLP-1R inv ag inconclusive (no result: GLP-1R agonist, DRD3 antagonist)
Cc1ccc(-c2nn(CC(=O)NC3CCCCC3)c3c2cnc2ccc(F)cc23)cc1C	ClpP mod inconclusive (no result: GLP-1R agonist, DRD3 antagonist)
CCOc1ccc(-c2nc(CSCC(=O)N3CCN(C(=O)c4ccco4)CC3)c(C)o2)cc1	none
CSc1ccccc1-c1nnc(-c2ccc(Cl)cc2Cl)o1	ClpP mod 35µM
CC(COc1ccccc1)N1CCC(CO)(CCc2ccccc2)CC1 (centres undefined)	GLP1R cytotox inconclusive, DRD3 antagonist -62.0, GLP-1R inv ag inconclusive (no result: ClpP mod)
Cc1ccc(-c2cc(C(=O)NCCc3ccccc3)c3c(-c4ccc(C)cc4)[nH]nc3n2)cc1	none (no result: GLP-1R agonist, DRD3 antagonist)
COc1ccc(-c2csc3ncnc(Nc4ccc(OC)cc4OC)c23)cc1	ClpP mod 40µM (no result: GLP-1R agonist, DRD3 antagonist)
CCc1ccc(S(=O)(=O)Nc2cc(SCC(=O)O)c(O)c3ccccc23)cc1	DRD3 antagonist -63
O=C(Nc1ccc(Cl)cc1Cl)[C@@H]1CC=C[C@@H]2CCN(C3CCCCC3)C(=O)[C@@H]21	none (no result: GLP-1R agonist, GLP1R cytotox, DRD3 antagonist, DRD3 agonist, GLP-1R inv ag)
Cc1ccc(-c2csc(N3CCN(CCCn4c(-c5ccncc5)nc5ccccc54)CC3)n2)cc1	GLP-1R inv ag inconclusive

Compound activity from PubChem.
